{"source": "PubChem BioAssay", "note": "Active and inactive are the calls of the source.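 The calls were made as follows: active = viability loss from added drug above about 55%, and viability with drug at most 40%, in both replicates (limit read from the data, passing the limit was not always enough); inconclusive = both conditions met in only one replicate; inactive = neither replicate meets both conditions.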"}
{"experiment": "MRP1 drug-resistance reversers in H69AR cells – cell-based, doxorubicin co-treatment, pilot screen (AID 601)", "conditions": "H69AR cells + 2 uM doxorubicin, CellTiter-Glo, 72 h; at 10 µM; active compounds read high"}
{"smiles": "CCOc1ccc(N(CC(=O)Nc2ccc(C)c(C)c2)S(=O)(=O)c2c(C)noc2C)cc1", "differential viability (reversal)": "-14.4% (inactive)"}
{"smiles": "CCCn1c(OC)nc2c1c(=O)n(C)c(=O)n2C", "differential viability (reversal)": "0.235% (inactive)"}
{"smiles": "COc1cc2[nH]c(=O)n(CCCCCC(=O)N3CCN(c4ccccn4)CC3)c(=O)c2cc1OC", "differential viability (reversal)": "-2.77% (inactive)"}
{"smiles": "CCOc1ccc(N(CC(=O)NC2CCCCC2)S(=O)(=O)c2c(C)noc2C)cc1", "differential viability (reversal)": "-11.3% (inactive)"}
{"smiles": "O=C(c1ccco1)N1CCN(C(=O)c2sccc2-c2ccccc2)CC1", "differential viability (reversal)": "-6.79% (inactive)"}
{"smiles": "CCSC1=C(C#N)C(c2ccccc2OC)CC(=O)N1", "note": "(centres undefined)", "differential viability (reversal)": "6.97% (inactive)"}
{"smiles": "CCOC(=O)Cn1nc(-c2ccc(Cl)cc2)cc1N", "differential viability (reversal)": "18% (inactive)"}
{"smiles": "CC(C(=O)N1CC2(C)CC1CC(C)(C)C2)N1C(=O)c2ccccc2C1=O", "note": "(centres undefined)", "differential viability (reversal)": "16.8% (inactive)"}
{"smiles": "COc1cccc(N(C(C)=O)c2nc(C)cc(C)c2C#N)c1", "differential viability (reversal)": "8.34% (inactive)"}
{"smiles": "COc1cccc(NC(=O)c2ccco2)c1", "differential viability (reversal)": "7.72% (inactive)"}
{"smiles": "Cc1ccc(Cn2c(CN3CCOCC3)nc3c2c(=O)n(C)c(=O)n3C)cc1", "differential viability (reversal)": "2.54% (inactive)"}
{"smiles": "CCOc1ccc(NC(=O)CSc2nccn2C)cc1", "differential viability (reversal)": "6.7% (inactive)"}
{"smiles": "Cc1nc2ccc(Br)cn2c1NC(C)(C)C", "differential viability (reversal)": "0.425% (inactive)"}
{"smiles": "COc1ccccc1C(=O)NCCc1nc2ccccc2n1C", "differential viability (reversal)": "5.79% (inactive)"}
{"smiles": "Cn1ccnc1SCC(=O)Nc1ccc2ccccc2c1", "differential viability (reversal)": "17.8% (inactive)"}
{"smiles": "c1nc(NCC2(N3CCOCC3)CCCCC2)c2ccsc2n1", "differential viability (reversal)": "-0.545% (inactive)"}
{"smiles": "Cc1noc(C(=O)Nc2ccc3c(c2)OCO3)c1Cl", "differential viability (reversal)": "-0.25% (inactive)"}
{"smiles": "Cc1ccc(S(=O)(=O)N2CCOCC2)cc1C(=O)Nc1nc(-c2cccnc2)cs1", "differential viability (reversal)": "9% (inactive)"}
{"smiles": "Cc1cccc(C)c1OCc1nnc(SCC(=O)Nc2ccccc2F)o1", "differential viability (reversal)": "-7.2% (inactive)"}
{"smiles": "CCN(CC)CCCN1C(=O)C(O)=C(C(=O)c2ccco2)C1c1ccc(C)o1", "note": "(centres undefined)", "differential viability (reversal)": "-0.59% (inactive)"}
{"smiles": "Cc1ccc(S(=O)(=O)C(C#N)c2nc3ccccc3nc2N2CCCCC2)cc1", "note": "(centres undefined)", "differential viability (reversal)": "-2.64% (inactive)"}
{"smiles": "C(/CCc1ccccc1)=N\\n1cnnc1", "differential viability (reversal)": "9.93% (inactive)"}
{"smiles": "CCOCCCNC(=O)C(c1ccccc1)N(Cc1ccc2c(c1)OCO2)C(=O)CNC(C)=O", "note": "(centres undefined)", "differential viability (reversal)": "2.97% (inactive)"}
{"smiles": "COc1ccccc1N1CCN(c2cc(=O)n(Cc3ccc(F)cc3)c(=O)[nH]2)CC1", "differential viability (reversal)": "-38% (inactive)"}
{"smiles": "CNC(=O)C1C2C=CC3(O2)C1C(=O)N(C1CC1)C3C(=O)NCc1ccc(OC)cc1", "note": "(centres undefined)", "differential viability (reversal)": "-0.53% (inactive)"}
{"smiles": "CCCSc1nc2c(cnn2-c2ccc(C)cc2)c(=O)[nH]1", "differential viability (reversal)": "-3.51% (inactive)"}
{"smiles": "Nn1c(Cc2ccccc2F)nnc1SCC(=O)N1CC(=O)Nc2ccccc21", "differential viability (reversal)": "-1.98% (inactive)"}
{"smiles": "CCc1ccc(N2CC(C(=O)OCC(=O)NC3CCS(=O)(=O)C3)CC2=O)cc1", "note": "(centres undefined)", "differential viability (reversal)": "3.14% (inactive)"}
{"smiles": "Cc1ccccc1Cn1ccc(NC(=O)c2onc(C)c2Cl)n1", "differential viability (reversal)": "16.8% (inactive)"}
{"smiles": "O=C(CSc1ccc2nnc(-c3ccccc3)n2n1)N1CCN(c2ccccc2)CC1", "differential viability (reversal)": "-9.57% (inactive)"}
{"smiles": "CC(C)C(NC(=O)c1ccc(S(=O)(=O)N2CCOCC2)cc1)c1nc2ccccc2[nH]1", "note": "(centres undefined)", "differential viability (reversal)": "-2.94% (inactive)"}
{"smiles": "Cc1ccc(SCC(=O)NCCN2C(=O)CSC2=O)c(C)c1", "differential viability (reversal)": "-1.79% (inactive)"}
{"smiles": "N#Cc1c2n(c(=O)[nH]c1=O)CCCCC2", "differential viability (reversal)": "3.5% (inactive)"}
{"smiles": "CCN(C1CCCCC1)S(=O)(=O)c1ccc(S(=O)(=O)N2CCN(CCC#N)CC2)cc1", "differential viability (reversal)": "-10.4% (inactive)"}
{"smiles": "COc1cccc2c(=O)c3c(cnn3C)n(C)c12", "differential viability (reversal)": "-10.9% (inactive)"}
{"smiles": "Cc1nnc(N2C(=O)C(O)=C(C(=O)c3ccco3)C2c2ccc(F)cc2)s1", "note": "(centres undefined)", "differential viability (reversal)": "8.77% (inactive)"}
{"smiles": "CC1(C)CC(=O)C(C=NCC2CCNCC2)=C(O)C1", "differential viability (reversal)": "-4.75% (inactive)"}
{"smiles": "CCOC(=O)C(C)Sc1nnc(Cc2cc(=O)[nH]c(=O)[nH]2)n1-c1ccc(Cl)cc1", "note": "(centres undefined)", "differential viability (reversal)": "4.81% (inactive)"}
{"smiles": "O=C(CS(=O)(=O)Cc1ccccc1)Nc1nc2ccccc2s1", "differential viability (reversal)": "-3.83% (inactive)"}
